Reference: the OligoGym collection

Molecular target: ZNF512B
Test: pooled miR-30 sensor sort-seq; sequence = guide strand
Conditions: shRNA

Sequence | sensor-assay potency score (higher = more potent)
TGAGTTTGGACACTTCACCCTC | -0.0834
TTTTTCTTCCCTTCTGTCTTGT | 0.00205
TTTGGACTTGAACTGCTTCCGG | 0.34
TTCGTAACTGTCACAAGCTTTG | -1.03
TAGTGTGGTAGTTGAGGCCGGC | -0.21
TTGCTGACCACAATGGGCCTGC | 0.0376
TTGCTGACTCCCACCTTCCGGC | -0.809
TTGGACTTGAACTGCTTCCGGC | -0.182
TTCGGAACCAGTTCTCTGCGTG | -0.0926
TACTTGAGCCCGTAGATGCTGG | -0.743
TTGAAGGGCATCAAGCTTCTGC | 0.255

Molecular target: ZNF517
Test: as above
Conditions: shRNA

Sequence | sensor-assay potency score (higher = more potent)
TTGTATCTGAACGCCTTGCCGC | -1.19
TTGAGGGTGAACCTGCGGCAGA | -1.5
TTCTGGTGCTGCAGCAGCCGGG | -1.68
TCGTTGAGGGTGAACCTGCGGC | -0.629
TTCTCTGCAGAGGAGACTCCAT | -1.52
TTCAGCGTGTAGCTCCTGCGGA | -0.596
TTTGGCAACAAGAAAGCCTAGT | 0.561
TCGTTCAGCGTGTAGCTCCTGC | -0.267
TCCTTGTGAAGTACACAGCCAC | -1.39
TCTTCCTGCAGAACCCTTGGGG | -0.177
TGCTCGTTGAGGGTGAACCTGC | -1.07
TTGTGAAGTACACAGCCACATC | -1.38

Molecular target: ZNF543
Test: as above
Conditions: shRNA

Sequence | sensor-assay potency score (higher = more potent)
TTGTACATACACCATCATCTGA | -0.467
TTCTTTTTAAACACTTTCCCGC | -0.356
TGTAGTGTCGAATGAAACCTGG | -0.172
TAATCTTTGTACATACACCATC | -0.698
TTTCACTCCAGTGTGAATCTGT | 0.767
TCTTTGTACATACACCATCATC | -1.6
TTCACTTGAGTGTGAATCCGTT | -0.0362
TTCTGTGTAATCTTTGTACATA | -0.793
TAGGAATTTTTCTCTTCGCGAA | -0.467
TTTTTAAACACTTTCCCGCATT | -0.669
TTCTGTTGAAACTTGTTTCTGT | 0.852
TTCAGAACTCATTTTCTCCAGC | 0.596

Molecular target: ZNF548
Test: as above
Conditions: shRNA

Sequence | sensor-assay potency score (higher = more potent)
TTTCTGGTGATGAACCAGGTGA | -0.687
TTGTAACCTCTGACACTCCTAC | -0.158
TGTCTAACAAATGTGGAGCTGT | 0.213
TTATAAGGTCTTTCTCCGGTGT | -0.00393
ATTTGTAATCATTTTGTCCAGT | -0.192
